TGFb inhibitor – inhibitors of TGF-b signaling; HepG2 CAGA-GFP TGF-b/SMAD3 reporter, GFP fluorescence, 18 h; TGF-beta stimulated, 500 pg/mL final; Potency, µM (titrated, usually from 46.1 µM), hits mostly inhibitors; 1.2% of 410,000 active; AID 588855; also: nearly all actives have a fitted effect of over 65% in size
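Per well, imaged GFP fluorescence of HEPG2 CAGA-GFP cells gives the signal; cells get compound, then TGF-beta (500 pg/mL final), 18 h at 37 degrees C; %Activity versus -TGF-beta and +DMSO controls.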
HT1080NT lethal – kills 2HG-producing HT-1080-NT fibrosarcoma cells | HT-1080-NT fibrosarcoma viability, CellTiter-Glo ATP luminescence, 48 h | Potency, µM (titrated, usually from 46.1 µM), most hits filed as cytotoxic | 1.6% of 360,000 active | AID 686970;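 also: NT is the 2HG producing partner of a matched IDH1 knockdown line; nearly all actives have a fitted effect of over 55% in size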
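A 48-hour cytotoxicity screen used HT-1080-NT cells plated 2 hours before compound delivery. ATP-based CellTiter-Glo luminescence measured viability, normalized to DMSO and no-cell controls.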
HT1080 IDH1KD tx – toxicity to HT-1080 IDH1 knockdown cells (counter line). Potency, µM (series often up to 46.1 µM), usual class: cytotoxic. HT-1080 IDH1 knockdown viability, ATP luminescence, 48 h. 2% of 360,000 active
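Luminescent ATP read-out (CellTiter-Glo, 10 min at room temperature) after 48 h compound exposure at 37 °C gave viability of IDH1-knockdown HT-1080 cells. Activity was normalised to DMSO and cell-free wells, then fitted as concentration-response curves.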
ATXN2 expr inh – reduces ATXN2 reporter expression in HEK-293 cells | Potency, µM (highest dose often 57 µM), actives largely listed as inhibitors | HEK-293 ATXN2-luciferase reporter, luminescence, 24 h | 0.72% of 360,000 active; also: nearly all actives have a fitted effect of over 55% in size
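qHTS (up to 57 uM final) was run with 24 h compound exposure of reporter cells at 37 °C. Each well was multiplexed: SteadyGlo luminescence measured ATXN2-luciferase expression after a fluorogenic Gly-Phe-AFC viability readout (25 uM final).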
ATXN viability – cell viability loss in ATXN counter-screen; S2 cells (HEK-293 line with an ATXN2-luciferase reporter) viability, CellTiter-Fluor protease fluorescence, 24 h; AID 651635; 0.49% of 400,000 active; Potency, µM (doses to about 56.7 µM), hits mostly cytotoxic; also: nearly all actives have a fitted effect of over 40% in size
HepG2 viability – kills HepG2 cells in TGF-b inhibitor counter-screen; HepG2 CAGA-GFP viability, ATP luminescence, 18 h; Potency, µM (titrated, usually from 46.1 µM), hits mostly cytotoxic; 0.76% of 410,000 active
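CellTiter-Glo luminescence gave cytotoxicity after 18 hours at 37 degrees C. The cells were HepG2 CAGA-GFP in 1% FBS DMEM, stimulated with 500 pg/mL TGF-beta after compound addition. %Activity was normalised to no-cell wells (complete cell-killing) and DMSO (no toxicity), and curves were fitted and classified.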
A number is an active result; i = inactive; ? = inconclusive; nt = no result given; ! = not confirmed by another sample; [ ] = another dose, or the depositor's remark. Sampled rows, rich in hits. Any-hit rate of the full collection: about 3.9%. Calls follow the shape of the dose curve; as a rule, active = well fitted curve in the direction sought with a large enough effect; inconclusive = small, poorly fitted or top-dose-only effect, or another doubt; inactive = no such curve, though single readings can be large; an effect the other way counts as inactive or inconclusive.

SMILES	TGFb inhibitor	HT1080NT lethal	HT1080 IDH1KD tx	ATXN2 expr inh	ATXN viability	HepG2 viability
CN[C@@H]1CN(c2ccc3c(=O)c(C(=O)O)cn(-c4nccs4)c3n2)C[C@@H]1OC	nt	nt	nt	11µM	nt	nt
O=C(CN1CCN(CC(=O)Nc2ccccc2F)CC1)Nc1ccc(Cl)c(C(F)(F)F)c1	i	nt	nt	?	?	i
COCCN1C(=O)N[C@@H](c2cccc(C(F)(F)F)c2)[C@H](C(C)=O)[C@H]1C	?	i	i	i	i	17.8µM
CN(C)CCCN(C(=O)c1ccc(S(=O)(=O)N2CCc3ccccc32)cc1)c1nc2c(Cl)cccc2s1	?	?	?	?	i	i
COCCCNC(=O)Cc1c(C)c2c(cc(C)c3c(C(C)(C)C)coc32)oc1=O	?	4.11µM	2.91µM	i	i	i
Cc1ccc(-c2nc(CS(=O)(=O)CC(=O)NC(C)CCc3ccccc3)c(C)o2)cc1 (stereo unspecified)	11µM	nt	nt	nt	nt	i
Cc1cc(C(=O)Nc2cnc3ccccc3c2)ccc1[N+](=O)[O-]	i	i	i	i[11.3 µM]	i	i
COc1ccc2[nH]c(=O)c(CN(C(=O)c3cccc(Cl)c3)c3ccccc3C)cc2c1	i	nt	nt	i	i	i
CCN(CC)C(=O)c1ccc2c(c1)N(Cc1c(F)cccc1Cl)C(=O)c1ccccc1S2	16µM	nt	nt	?	i	i
CN(C)CCCN=c1c2ccccc2n(C)c2[nH]c(=O)n(C)c(=O)c12	nt	nt	nt	17µM	nt	nt
COc1ccc(-c2csc(N(CCCN(C)C)C(=O)c3ccc(F)cc3)n2)cc1	i	i	?	i	i	i
Cc1ccc2c(c1)/C(=C/c1ccc(F)cc1)C(=O)N2	?	?	?	nt	?	10µM
COc1ccc(C)cc1NS(=O)(=O)c1ccc2[nH]c(=O)c(=O)[nH]c2c1	i	nt	nt	i	i	i
NC(=O)CC[C@@H]1NC(=O)[C@H](Cc2ccccc2)NC(=O)[C@H](Cc2ccc(O)cc2)NC(=O)CCSSC[C@@H](C(=O)N2CCC[C@H]2C(=O)N[C@@H](CCCN=C(N)N)C(=O)NCC(N)=O)NC(=O)[C@H](CC(N)=O)NC1=O	nt	nt	nt	i	i	nt
Cc1ccc(NC(=O)NCC2CCN(Cc3cccc(Cl)c3)CC2)cc1Cl	?	11.6µM	i	?	?	12.6µM!
CCC(C)Sc1ccc([C@@H]2[C@@H]3C(=O)N(C)C(=O)[C@@H]3[C@]3(C(=O)OC)CCCCN23)cc1OC (stereo partly specified)	i	i	i	i	i	i
CCN(CC)CCNCC1C(=O)O[C@@H]2C[C@@]3(C)CCC[C@H](C)C3=C[C@H]12 (stereo partly specified)	?	?	16.4µM	i	i	i
COc1ccc(CNC(=O)C(c2ccc(C)cc2)N(Cc2cccs2)C(=O)c2ccc3c(c2)OCCO3)cc1 (stereo unspecified)	i	?	13µM	i	i	i
Cc1ccc(C)c(NC(=O)CN2C(=O)CCc3ccccc32)c1	i	nt	nt	nt	nt	i
CCOc1ccc(NC(=O)c2cnn3c2NC(c2cccc(OC)c2)=CC3c2ccccc2)cc1 (stereo unspecified)	i	nt	nt	i	?	i
COc1ccccc1NC(=O)N(Cc1ccco1)Cc1cc2ccc(C)c(C)c2[nH]c1=O	?	3.7µM	2.6µM	?	?	i
COC(=O)c1c(OCc2ccccn2)cc(=O)n2c1CCN(C(=O)c1n[nH]c3c1CCCC3)CC2	nt	nt	nt	nt	i	nt
CCS(=O)(=O)NCc1c(C)ncc2c1CCN(C(=O)c1csc(-c3cccs3)n1)C2	nt	nt	nt	nt	i	nt
O=C(NN=C1CCCC1)c1[nH]c2ccc(Br)cc2c1-c1ccccc1	?	8.2µM	5.8µM	?	i	i
CCN1CCC(O)(/C=C/c2ccc(C(C)C)cc2)C(C(=O)/C=C/c2ccc(C(C)C)cc2)C1 (stereo unspecified)	8.9µM	?	21µM	?	nt	13µM
SMILES	TGFb inhibitor	HT1080NT lethal	HT1080 IDH1KD tx	ATXN2 expr inh	ATXN viability	HepG2 viability
Cc1nn(-c2ccccc2)c(-n2cccc2)c1C(=O)NCCCN1CCN(c2ccccc2F)CC1	?	nt	nt	i	i	i
Cc1cccc(NC(=O)CSc2nc(C3CC3)nc3ccccc23)c1	i	i	i	i	i	i
COc1cc2nc(N3CCN(c4cc(C)ccc4C)CC3)nc(N)c2cc1OC	?	2.6µM	2.6µM	?	nt	11µM
CCCCC[n+]1ccn(C2=C([O-])c3ccccc3C(=O)/C2=N\S(=O)(=O)c2ccc(Cl)cc2)c1	3.2µM	i	i	i	i	3.5µM
Cn1nc([N+](=O)[O-])c(C(C#N)c2ccccn2)c(Cl)c1=O (stereo unspecified)	?	i	?	nt	?	13µM
C[C@]1(CO)CN(c2cc(C(=O)Nc3ccc4c(c3)-c3c(c(C(N)=O)nn3-c3ccc(F)cc3)CC4)c(Cl)cn2)C[C@@]1(C)CO	nt	nt	nt	8.6µM	nt	nt
Cc1cc2nc(N3CCC(NC(C)c4nc(-c5ccccn5)no4)CC3)nc(C)c2cc1C (stereo unspecified)	nt	nt	nt	nt	i	nt
CC(=O)c1cccc(OCc2cc(C(=O)N(C)Cc3nccs3)no2)c1	i	i	i	nt	i	i
C=CCn1c(SC(F)F)nc2scc(-c3ccco3)c2c1=O	10µM	i	?	i	i	i
O=C(N/N=C/c1c[nH]c2ccccc12)c1cc(-c2ccc(-c3ccccc3)cc2)n[nH]1	?	?	12.6µM	?	nt	i
OC(COC(c1ccc(Cl)cc1)c1ccc(Cl)cc1)CN1CCN(c2ccccn2)CC1 (stereo unspecified)	?	?	?	?	i	14.1µM
O=C(COC(=O)c1ncc(Cl)c(Cl)c1Cl)Nc1ccc(Cl)cn1	i	i	i	i	i	1.4µM
COc1ccc(NC(=O)c2cccs2)cn1	i	?	i	i	i	i
Cc1ccc2c(c1)=N/C(=N\c1[nH]c(O)c3ccccc13)N=2	?	23µM	?	nt	nt	i
NCC12CC3CC(C1)CC(c1ccc(Cl)cc1)(C3)C2	?	23µM	?	nt	nt	i
CC(C)c1ccc(S(=O)(=O)Nc2ccc(SC(F)F)cc2)cc1	?	i	i	i	?	i
O=C(NCc1ccccc1)C1=C[C@@H](c2csc3ccccc23)C[C@@H](OCCCCO)O1	?	i	?	5.62µM	?	i
NC(=S)NN=Cc1nccc2c(C(F)(F)C(F)(F)C(F)(F)F)cccc12	1.4µM	?	?	nt	nt	i
OC(COc1ccc(Br)cc1)CN1CCOCC1 (stereo unspecified)	i	i	i	i	i	2.8µM
Cc1ccc2nc(NC(=O)CSCC(=O)OCC(=O)c3ccc(Br)cc3)sc2c1	i	i	i	5.62µM	i	i
COc1ccc(/C=N/Nc2cc(C)nc(-n3nc(C)cc3C)n2)cc1	i	?	?	20µM	?	i
CCOC(=O)c1ccc(NC(=O)c2c(NCc3sccc3C)sc3c2CCC(C)C3)cc1 (stereo unspecified)	14µM	nt	nt	i	?	i
NC(N)=Nc1nc(CSCCC(N)=NS(N)(=O)=O)cs1	nt	nt	nt	i	nt	nt

Compound activity (PubChem)
